Measurements from PubChem BioAssay (EPA / NIEHS).
Inconclusive results are not listed. Calls of active or inactive are those of the source. How the source made its calls: active means hit-call score of the fitted dose curve at least 0.9, where 1 is the maximum; inconclusive means response in the unintended direction; inactive means score below 0.9.

Molecular target: Bile acid receptor (Homo sapiens) (UniProt Q96RI1)
Test: OT_FXR_FXRSRC1_1440: Odyssey Thera (OT) 24-hour HEK293T Protein-Complementation Assay for Farnesoid X receptor/SRC-1 Co-activator (AID 2283384)
Method: OT_FXR_FXRSRC1_1440 is a cell-based assay that uses HEK293T, a human kidney cell line, with measurements taken at 24 hours after chemical dosing in a 384-well plate.OT_FXR_FXRSRC1_1440 is one of one assay component(s) measured or calculated from the OT_FXR_FXRSRC1_1440 assay. It is designed to make measurements of protein fragment complementation, a form of binding reporter, as detected with fluorescence intensity signals by Protein-fragment Complementation technology.Data from the assay component OT_FXR_FXRSRC1_1440 was analyzed into 1 assay endpoint. This assay endpoint, OT_FXR_FXRSRC1_1440, was analyzed in the positive analysis fitting direction relative to DMSO as the negative control and baseline of activity. Using a type of binding reporter, measures of receptor for gain-of-signal activity can be used to understand the binding at the pathway-level as they relate to the gene NR1H4. Furthermore, this assay endpoint can be referred to as a primary readout, because the performed assay has only produced 1 assay endpoint. To generalize the intended target to other relatable targets, this assay endpoint is annotated to the nuclear receptor intended target family, where the subfamily is non-steroidal.
Protein-fragment complementation assay, or PCA, is a method for the identification and quantification of protein-protein interactions. In the PCA, the proteins of interest ("bait" and "prey") are each covalently linked to fragments of a third protein (e.g. DHFR, which acts as a "reporter"). Interaction between the bait and the prey proteins brings the fragments of the reporter protein in close proximity to allow them to form a functional reporter protein whose activity can be measured.

Bile acid receptor (Homo sapiens), sequence (Q96RI1 whole entry, looked up): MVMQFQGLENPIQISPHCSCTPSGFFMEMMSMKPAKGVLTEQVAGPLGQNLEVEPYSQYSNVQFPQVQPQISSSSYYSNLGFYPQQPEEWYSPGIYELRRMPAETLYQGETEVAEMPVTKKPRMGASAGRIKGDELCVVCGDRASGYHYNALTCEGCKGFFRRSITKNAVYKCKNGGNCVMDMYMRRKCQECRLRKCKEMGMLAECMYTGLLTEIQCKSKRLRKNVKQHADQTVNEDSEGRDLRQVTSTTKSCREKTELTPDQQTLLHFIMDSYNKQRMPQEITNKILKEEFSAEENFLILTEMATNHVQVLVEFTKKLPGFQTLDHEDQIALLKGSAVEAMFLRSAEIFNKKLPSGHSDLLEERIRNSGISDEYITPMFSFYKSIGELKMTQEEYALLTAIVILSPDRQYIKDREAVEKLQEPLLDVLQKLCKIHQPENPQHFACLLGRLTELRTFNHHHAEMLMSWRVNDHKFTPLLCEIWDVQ

outcome, inactive:
Nc1ccc(N)c2c1C(=O)c1ccccc1C2=O
Cc1ccc(S(=O)(=O)Oc2ccc(N=Nc3ccc(-c4ccc(N=Nc5c(O)ccc6cc(S(=O)(=O)O)cc(S(=O)(=O)O)c56)c(C)c4)cc3C)cc2)cc1
CS(C)=O
CC(C=O)Cc1ccc(C(C)(C)C)cc1 (stereo unspecified)
CCCCCCC(=O)c1ccccc1
Nc1ccccc1[N+](=O)[O-]
CCc1cc(C(C)(C)C)c(O)c(C(C)(C)C)c1
CCCCCCCCN1CCCC1=O
C=C(C)C(=O)OCCOC1CC2CC1C1C=CCC21 (stereo unspecified)
CCCC(C)=O
O=C(O)c1ccc(O)cc1
CC(C)CC(C)CC(O)CC(C)C (stereo unspecified)
C=CC(=O)OCCCC
C=CC(C)(O)CCC=C(C)C (stereo unspecified)
O=C1NC2NC(=O)NC2N1 (stereo unspecified)
OCc1cccc(Oc2ccccc2)c1
Cc1cc(S(=O)(=O)O)ccc1N=Nc1c(O)ccc2ccccc12
CC1CCC(C(C)C)C(O)C1 (stereo unspecified)
CCCCCCCCSCCO
OCCc1ccccc1
CCCCCCCCCC(=O)OC
O=C(CC(=O)c1ccccc1)c1ccccc1
CCCCCCCCc1ccc(S(=O)(=O)O)cc1
CCCCCC(C=O)=Cc1ccccc1
CCNCCO
CCCOCCO
CCCCC1CCC(O)CC1 (stereo unspecified)
CSCCC=O
CC1CC(O)CC(C)(C)C1 (stereo unspecified)

AC50, active:
CCOC(=O)[C@@H](C)Oc1ccc(Oc2nc3ccc(Cl)cc3o2)cc1 50 µM
CCOC(=O)c1ccc(N)cc1 20.2 µM
O=c1c(O)c(-c2ccc(O)cc2)oc2cc(O)cc(O)c12 19.8 µM
Oc1ccc2cc(SSc3ccc4cc(O)ccc4c3)ccc2c1 75.3 µM
CCCCCCCCCCCCCC(=O)OCC(O)CO (stereo unspecified) 82.9 µM
O=[N+]([O-])c1ccc(O)cc1C(F)(F)F 77.1 µM
Cc1cc(=O)oc2cc(N(C)C)ccc12 50 µM
